Screening results: PubChem BioAssay, National Center for Advancing Translational Sciences (NCATS)
This is a sample that favours compounds with a hit; in the whole collection about 11% have one here.
VACV Venus inh = vaccinia inhibition (Venus reporter); Vaccinia virus Venus reporter expression, fluorescence; Potency, µM (top dose mostly 36.5 µM), for the others: at the highest dose activity change, negative = inhibition, most hits filed as inhibitors; 330,000 compounds, 0.46% hits; calls by dose curve; tested in A549 cells; also: % is scaled to controls: 0 for no effect and ±100 for the full control effect; nearly all actives have a fitted effect of over 30% in size
Pf growth 48h = P. falciparum growth inhibition at 48 hours (one generation) | P. falciparum luciferase growth in erythrocytes, 48 h | Potency, µM (titrated, usually from 28.7 µM), for the others: at the top dose activity change, negative = inhibition, hits mostly inhibitors | 310,000 compounds, 5.9% hits; also: % is scaled to controls: 0 for no effect and ±100 for the full control effect
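Compounds are pin-transferred into medium, infected erythrocytes (2% hematocrit, 0.1% parasitemia final) are added, and plates sit one parasite generation at 37 C in 5% CO2. Detection reagent is then added and luminescence measured.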
VACV mCherry inh = vaccinia inhibition (mCherry reporter); 310,000 compounds, 0.63% hits; AID 720579; Potency, µM (series often up to 36.5 µM), inactives show at the top dose activity change, negative = inhibition, hits mostly inhibitors; Vaccinia virus mCherry reporter infection, fluorescence; calls by dose curve; tested in A549 cells; also: % is scaled to controls: 0 for no effect and ±100 for the full control effect; nearly all actives have a fitted effect of over 35% in size
NS1 inh = blocks influenza NS1 protein function. Potency, µM (titrated, usually from 46.1 µM), without a hit: at the top dose activity, positive = more growth. 270,000 compounds, 0.4% hits. AID 2326; calls by dose curve; also: actives are rising curves; nearly all actives have a fitted effect of over 50% in size
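Read-out: OD600 growth recovery of NS1-expressing budding yeast. Cells grown overnight at 30C in -URA glucose medium, washed, resuspended and diluted 1:100 in 2% galactose assay medium, pH 6.0. Same strain lacking NS1 served as positive control.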
Pf growth 96h = P. falciparum growth inhibition at 96 hour, primary screen for plastid delayed-death inhibitors; P. falciparum luciferase reporter growth, 96 h; 320,000 compounds, 6.9% hits; Potency, µM (doses to about 28.7 µM), for inactives: at the highest dose activity change, negative = inhibition, hits mostly inhibitors; AID 504834; also: % is scaled to controls: 0 for no effect and ±100 for the full control effect
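Two parasite generations (96 h, 37 C, 5% CO2) of compound exposure in infected erythrocytes (0.05% parasitemia, 2% hematocrit). Luciferase-reporter P. falciparum; decreased luminescence indicates inhibited growth, aimed at apicoplast-acting delayed death.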
HCV inh = HCV inhibition; Huh7.5.1 HCVcc-Cre infection, luciferase reporter, 44 h; Potency, µM (doses to about 41.8 µM), without a hit: top-dose activity change, negative = inhibition, hits mostly inhibitors; 340,000 compounds, 3.4% hits; AID 651820; also: % is scaled to controls: 0 for no effect and ±100 for the full control effect
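Infectious HCVcc-Cre (~0.5 moi) was added to cells just after compound, with cells seeded 4 h earlier at 1,000 per well. Luciferase activity after 44 h culture reported infection; substrate was incubated 15 min at room temperature before reading.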
Numbers without * were called inactive; i = inactive; ? = inconclusive; / = no result shown; [ ] = remark or other dose. Unless noted, calls follow the shape of the dose curve; as a rule, active = well fitted inhibition curve with a large enough effect; inconclusive = small, poorly fitted or top-dose-only effect, or another doubt; inactive = no such curve, though single readings can be large or run the other way. Potency is read from the fitted curve at half-maximal effect.

SMILES	VACV Venus inh	Pf growth 48h	VACV mCherry inh	NS1 inh	Pf growth 96h	HCV inh
O=C(CSc1nnc(Cn2nnc(-c3ccccc3)n2)n1-c1ccccc1)Nc1ccccc1	/	?	/	-7.3%	?	?
CCc1cc2c(=O)c(-c3ccc4c(c3)OCCO4)coc2c(CN2CCCCC2C)c1O (stereo not drawn)	-5.3%	2.08µM*	-22.1%	5.8%	-4.4%	6.31µM*
COC(=O)c1cc(C(=O)N2CCN(c3cccc(C)c3C)CC2)cc([N+](=O)[O-])c1	-24.2%	-19.4%	?	3.3%	18.3%	?
CCOc1cc(C2C(C#N)=C(N)OC(C)=C2C(C)=O)c(Br)c(Br)c1OC(C)C (stereo not drawn)	?	3.29µM*	-11.3%	-2.0%	8.28µM*	-11.9%
CCOc1ccc(C2N(c3cc(C)on3)C(=O)C3CCCN32)cc1OC (stereo not drawn)	/	?	/	5.9%	23.4%	8.3%
CC1CCCC(C)N1CC(O)COc1c(F)cc(Br)cc1F (stereo not drawn)	-9.7%	10.4µM*	-18.7%	4.4%	?	-16.2%
CCCN(Cc1cccs1)C(=O)Nc1ccccc1C	-1.4%	/	-3.3%	/	/	/
COc1ccc(-c2cc(C(F)(F)F)nc(N3CCCCC3)n2)cc1OC	/	3.29µM*	/	0.1%	75.4%	-26.6%
NC1=NC(=O)/C(=C/c2ccc(-c3ccc(S(N)(=O)=O)cc3)o2)S1	4.4%	47.2%	i	-13.7%	30.8%	11.3%
Cc1cc(F)ccc1S(=O)(=O)N1CCCOC1CNC(=O)C(=O)NC1CC1 (stereo not drawn)	-10.6%	-0.5%	-9.7%	6.5%	-18.9%	23.2%
O=C(Cn1nc(Cl)nc1Cl)c1ccc(F)cc1	/	11.7µM*	/	9.3%	?	19.4%
CSc1ccc(CN(C)C(=O)C(c2ccccc2)c2ccccc2)cc1	/	8.28µM*	/	4.3%	?	?
C/C(=N\NC(=O)c1cccc(F)c1)c1ccc(Br)s1	/	?	/	-13.7%	3.7µM*	-26.5%
O=C(O)c1ccc(NC(=O)c2ccc(Br)c(S(=O)(=O)N3CCCC3)c2)cc1	-0.8%	/	2.4%	/	/	/
CCC[C@H](CN[C@@H](CNC)[C@H](C)CC)NCCc1cc(C(F)(F)F)cc(C(F)(F)F)c1	20µM*	4.15µM*	?	-4.0%	2.08µM*	?
CC[N+]1=C(C)C(C)(C)c2cc(C)ccc21	270.2%	?	78.3%	/	7.3%	12.6µM*
COC(=O)c1c(NC(=O)c2nc(SCc3ccc(F)cc3)ncc2Cl)sc2c1CCCC2	0.6%	/	-1.7%	/	/	/
C[C@@H]1CN([C@H](C)CO)C(=O)c2cc(Br)cnc2O[C@@H]1CN(C)C(=O)Cc1ccccc1	-7.0%	/	i	/	/	/
COc1ccc(CNC(=O)c2c(F)c(F)c(F)c(F)c2F)cc1	?	-14.4%	11.2µM*	7.5%	?	?
CCCC(c1nnnn1Cc1ccc(OC)cc1)N1CCN(c2ccccc2)CC1 (stereo not drawn)	-22.5%	13.1µM*	-23.8%	-51.2%	-26.2%	-18.0%
CC1(C)CCC(c2ccc(Cl)cc2)=C(CN2CCN(c3ccc(C(=O)NS(=O)(=O)c4ccc(N[C@H](CCN5CCOCC5)CSc5ccccc5)c(S(=O)(=O)C(F)(F)F)c4)cc3)CC2)C1	10µM*	/	?	/	/	/
O=S(=O)(CC(CN1CCCC1)N1CCCC1)c1ccc2ccccc2c1 (stereo not drawn)	/	?	/	1.3%	4.15µM*	10µM*
O=C1C2C3C=CC(C3)C2C(=O)N1CCN1CCN(S(=O)(=O)c2ccc3ccccc3c2)CC1 (stereo not drawn)	-10.7%	-18.1%	i	-35.4%	14.6%	?
COc1ccccc1NC(=O)c1csc2c1CCCC2	/	-1.3%	/	-52.2%	36.2%	?
Cc1nn(Cc2cccc(F)c2)c(C)c1NC(=O)c1ccc(COc2ccccc2Cl)cc1	12.6µM*	13.1µM*	11.2µM*	-2.4%	/	10µM*
SMILES	VACV Venus inh	Pf growth 48h	VACV mCherry inh	NS1 inh	Pf growth 96h	HCV inh
CCCS(=O)(=O)c1nc(S(=O)(=O)c2ccc(C)cc2)c(NCc2ccco2)s1	-8.9%	11.7µM*	i	5.9%	?	?
C/C(Cn1cnc([N+](=O)[O-])n1)=N\NC(=O)c1ccc(O)cc1O	-3.2%	42.8%	-0.7%	4.2%	?	12.5%
Cc1ccc(/C=N/NC(=S)N2CCOCC2)cc1	-10.0%	2.33µM*	-6.6%	-17.9%	?	-1.9%
O=C(N/C(=C\c1ccco1)C(=O)N1CCCC1)c1ccccc1	-6.2%	17.9%	-4.6%	3.6%	124.3%	-1.2%
C=CCNc1nc2c(c(=O)n(C)c(=O)n2C)n1Cc1ccc(F)cc1	-26.7%	-8.1%	-11.3%	-7.7%	-21.2%	6.31µM*
Cn1nc(C(=O)NCC2CCCO2)c2ccccc2c1=O (stereo not drawn)	/	14.1%	/	-10.6%	/	21.3%
COc1cccc(-n2c(SC)nnc2C2CCN(Cc3nc4ccccc4s3)CC2)c1	-8.8%	/	-18.3%	/	/	/
CCOc1ccc(NC(=S)N/N=C(\C)Cc2ccc(OC)cc2)cc1	-5.1%	3.0%	-25.5%	25.2%	-23.4%	5.9%
COc1cccc(Cn2nc3c4cc(F)ccc4n(Cc4ccc(F)cc4)cc-3c2=O)c1	-6.1%	-0.9%	-23.8%	4.6%	1.65µM*	14.6%
Cc1cc(=O)n2c3ccccc3n(C)c2n1	-6.3%	18.9%	-7.5%	-14.7%	4.4%	18.5%
O=C(O)CCn1ccc2cc(S(=O)(=O)N3CCCCCC3)ccc21	-7.4%	6.3%	-13.7%	14.5%	6.5%	8.9%
Cc1ccc(N(CC(=O)Nc2ccccc2-c2ccccc2)S(=O)(=O)c2ccccc2)c(C)c1	?	11.7µM*	-10.8%	?	?	-22.3%
COc1ccc(OC)c(/C=C/c2ccc3ccccc3[n+]2C)c1	10.9%	/	25.8%	/	/	/
CN(C)CC/C=C1/c2ccccc2Sc2ccc(Cl)cc21	?	10.4µM*	-12.1%	-7.1%	?	14.1µM*
O=C(Nc1ccc2c(c1)OCCO2)c1ccc(Br)c(S(=O)(=O)N2CCOCC2)c1	-14.2%	2.33µM*	-18.9%	6.8%	-19.6%	?
CCc1ccc(CNC(=O)CCS(=O)(=O)Cc2ccc(C)cc2)cc1	/	5.2%	/	2.8%	24.5%	12.4%
Cc1ccc(C(=O)CSc2nc3ccccc3c(=O)[nH]2)cc1C	-1.3%	40.7%	0.9%	-5.1%	?	-11.3%
CCN1C(=O)/C(=C2/C=Cc3cc(C)ccc3N2CC)N(C)C1=S	-8.9%	?	-3.3%	-15.5%	8.28µM*	14.8%
COc1cc(CC(=O)NC(c2ccccc2)c2ccccc2)cc(OC)c1OC	-5.5%	?	-12.4%	-25.9%	?	-21.7%
